Screening data from PubChem BioAssay.
PNC assembly inh = inhibitors of perinucleolar compartment assembly; PC3M PTB-GFP, PNC prevalence imaging, 16 h; active compounds read low; activity change (PNC), negative = inhibition, % at 10 µM; hit rate 3.1% among 140,000;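 active means readout at or below -70, meaning at least 70% loss of cells showing the perinucleolar compartment, a nuclear body marking cancer cells; inconclusive means readout between -30 and a set limit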;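 further: plate controls were DMSO wells for no effect and camptothecin positive control wells for full effect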
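Compounds are pinned in duplicate onto adhered PC3M cells stably expressing GFP-tagged PTB and incubated 16 h at 37 C. Cells are then fixed, nuclei stained with Hoechst, and PNC-positive cells counted.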
IMPase Li cell = cell-permeable IMPase inhibitors with lithium potentiation; AID 1457; hit rate 0.35% among 210,000; Potency, µM (doses to about 59.4 µM), for the others: at the highest dose activity, negative = IMPase inhibition, most hits filed as inhibitors; CHO-M1 cells, IP1 TR-FRET (IP-One), carbachol + lithium; active means well fitted curve in the direction sought with a large enough effect; inconclusive means small, poorly fitted or top-dose-only effect, or another doubt; inactive means no such curve, though single readings can be large; an effect the other way counts as inactive or inconclusive;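 further: IP1 builds up when IMPase is blocked and the TR-FRET signal falls; potency means the concentration at half of the fitted maximal effect; plate controls were basal vehicle for no effect and high inhibitor control for full effect; nearly all actives have a fitted effect of over 50% in size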
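CHO cells stably expressing M1 receptor (2000/well, cultured 16–30 h) treated 30 min at 37C with compound plus low lithium. Cytosolic IP1 by TR-FRET (665/620 ratio and 620 channel) after 10 min lysis; AC50 by Hill fit.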
12-hLO inh = inhibitors of human 12-lipoxygenase (ALOX12) | P18054 | AID 1452 | hit rate 0.12% among 150,000 | Potency, µM (titrated, usually from 57.1 µM), inactives show at the top dose activity change, negative = inhibition, hits mostly inhibitors | purified 12-hLO, xylenol orange hydroperoxide absorbance; active means well fitted curve in the direction sought with a large enough effect; inconclusive means small, poorly fitted or top-dose-only effect, or another doubt; inactive means no such curve, though single readings can be large; an effect the other way counts as inactive or inconclusive; further: potency means the concentration at half of the fitted maximal effect; nearly all actives have a fitted effect of over 55% in size
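Hydroperoxide output read as Fe(III)-xylenol orange absorbance, 573-to-405 nm ratio, after 30 min reaction with 40 uM arachidonic acid. Enzyme: 150 nM purified human 12hLO, 15 min compound preincubation; 25 mM Hepes pH 7.0, room temperature.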
HPGD block = inhibitors of human 15-hydroxyprostaglandin dehydrogenase (HPGD). Potency, µM, inactives show top-dose activity change, negative = inhibition, most hits filed as inhibitors. purified HPGD, NADH fluorescence kinetic, PGE2 substrate. hit rate 4.3% among 150,000. AID 894; further: potency means the concentration at half of the fitted maximal effect
Target sequence (P15428 whole entry, looked up): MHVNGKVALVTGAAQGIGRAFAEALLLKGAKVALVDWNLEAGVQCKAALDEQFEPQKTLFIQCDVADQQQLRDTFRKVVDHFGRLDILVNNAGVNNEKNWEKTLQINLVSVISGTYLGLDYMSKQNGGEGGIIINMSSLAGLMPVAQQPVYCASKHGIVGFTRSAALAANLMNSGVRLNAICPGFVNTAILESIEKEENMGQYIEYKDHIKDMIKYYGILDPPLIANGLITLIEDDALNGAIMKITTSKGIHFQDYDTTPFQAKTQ
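NADH formation kinetics: reaction with 30 uM PGE2 and 1 mM NAD+ (final), 20 nM enzyme, Tris-HCl pH 8 with Tween 20, after 15 min compound preincubation at room temperature. Fluorescence change, last versus first of five reads.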
IMPase inh = cell-permeable inhibitors of inositol monophosphatase (IMPase); 120,000 tested, under 10 active; inhibition (IP1 accumulation), % at 46.1 µM; AID 901; P97697; CHO-M1 cells, IP1 accumulation, HTRF TR-FRET ratio; active means well fitted curve in the direction sought with a large enough effect in the signal ratio, not every such curve was filed as active; inconclusive means small, poorly fitted or top-dose-only effect, or a change in a side signal; inactive means no such curve, though single readings can be large or run the other way; the % refers to the signal ratio;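 further: cells stimulated with carbachol in lithium chloride buffer; plate controls were DMSO basal wells for no effect and reference inhibitor wells for full effect; higher means more IMPase inhibition seen as more IP1 and lower FRET ratio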
Target sequence (P97697 whole entry, looked up): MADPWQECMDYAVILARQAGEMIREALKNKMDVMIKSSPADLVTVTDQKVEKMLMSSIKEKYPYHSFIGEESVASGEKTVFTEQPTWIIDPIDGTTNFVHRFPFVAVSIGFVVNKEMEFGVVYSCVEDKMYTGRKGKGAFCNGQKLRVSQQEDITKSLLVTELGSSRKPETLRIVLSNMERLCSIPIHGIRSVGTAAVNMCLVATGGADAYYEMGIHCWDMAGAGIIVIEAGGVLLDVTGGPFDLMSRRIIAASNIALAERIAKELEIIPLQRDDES
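Measured: the HTRF emission ratio (665/620 nm) plus the 620 nm donor channel, each fitted to the Hill equation to give AC50. Cells were CHO-M1 given compounds up to 46 uM and a 30 min carbachol stimulation at 37C.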
ALDH1A1 inh = ALDH1A1 (human) enzyme inhibition; P00352; Purified ALDH1A1, NADH fluorescence, propionaldehyde substrate; Potency, µM (doses to about 75.3 µM), for the others: at the top dose activity, negative = inhibition, hits mostly inhibitors; hit rate 7.3% among 220,000; AID 1030;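 further: potency means the concentration at half of the fitted maximal effect; plate controls were no enzyme wells and a reference inhibitor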
* hit, by the source's call; ? = inconclusive; nt = no result given; [ ] = another dose, or the depositor's remark. An excerpt weighted towards active compounds, which were near 11% of everything screened. Unless noted, the call rests on the fitted dose curve; in most records, active means well fitted inhibition curve with a large enough effect (not every such curve was filed as active); inconclusive means small, poorly fitted or top-dose-only effect, or another doubt; inactive means no such curve, though single readings can be large or run the other way. Unless noted, on the % scale 0 is the no-effect control and ±100 the full control effect.

SMILES	PNC assembly inh	IMPase Li cell	12-hLO inh	HPGD block	IMPase inh	ALDH1A1 inh
COc1ccc(S(=O)(=O)C(C#N)c2nc3ccccc3nc2N2CCC(C)CC2)cc1 (centres undefined)	-16	20%[38.3 µM]	-11%	-16%	4	18µM*
Cc1cc(C)c2cc(CN(Cc3nnnn3C3CCCCC3)CC3CCCO3)c(=O)[nH]c2c1 (centres undefined)	36	12%[38.3 µM]	?	-3%	10	4.5µM*
CC1CCN(c2ccc(C(=O)O)cc2N)CC1	9	nt	-3%	nt	1	-7%
Oc1cc(O)c2c(c1)O[C@H](c1ccc(O)c(O)c1)[C@@H](O)C2	nt	15%	0%	-8%	10	?
CCOC(=O)c1cnc2ccc(OC)cc2c1Nc1ccc(OCc2ccccc2Cl)cc1	nt	nt	nt	nt	7	nt
COc1cc(CNc2ccc(N3CCCC3)cc2)ccc1OCc1ccccc1F	24	-5%	4%	-26%	nt	3%
O=C(OCC(=O)N1CCc2ccccc21)C1=COCCO1	?	-3%	-2%	-12%	-3	14µM*
CC(/C=N/n1c(-c2ccc(C)cc2)n[nH]c1=S)=C\c1ccco1	-5	9%	-6%	2.5µM*	6	?
CC(C)Sc1nc2c(c(=O)[nH]c(=O)n2C)n1CCc1ccccc1	?	5%[38.3 µM]	-3%	-13%	7	?
CCCCCCCCSc1nnc2[nH]c(=O)cc(N)n12	nt	-7%	nt	nt	nt	4%
CCn1c(=O)c(C(=O)Nc2ccccc2C)c(O)c2ccccc21	-100*	-10%	-5%	?	-7	17%
Cc1cccnc1-n1c(CCN2C(=O)c3ccccc3C2=O)nc2ccccc2c1=O	52	16%[38.3 µM]	-7%	-15%	5	18µM*
Cc1cc(C=O)c(C)n1-c1cccc(C(=O)O)c1	nt	4%	nt	nt	nt	-3%
CCCC1OC2CC3C4CCC5=CC(=O)C=CC5(C)C4C(O)CC3(C)[C@]2(C(=O)CO)O1 (some centres undefined)	nt	10%	-5%	-8%	nt	-3%
CN(C)CC(O)Cn1c2ccc(Br)cc2c2cc(Br)ccc21 (centres undefined)	nt	12%	nt	nt	nt	6%
Cc1nc(Nc2ccccc2)sc1C	nt	13%	nt	nt	nt	16µM*
O=C1NCCCc2c1oc1ccc(O)cc21	-5	-3%[38.3 µM]	-2%	-19%	-4	8.9µM*
COc1ccc(C(=O)NC(=S)Nc2ccc(Cc3ccncc3)cc2)cc1	nt	10%	nt	nt	nt	14µM*
CCOC(=O)c1sc(N(Cc2ccccc2)C(=O)COC(=O)c2ccc(O)cc2)nc1C	?	6%	-5%	?	nt	14µM*
COc1cccc(OC)c1CN1CCCC(C(=O)c2ccccc2SC)C1 (centres undefined)	nt	20%	nt	nt	nt	0%
CC/C(C)=N\N=C\c1c(O)n(CC)c2cc(C3=NNC(=O)CC3)ccc12	-11	11%	-3%	32µM*	nt	?
C[C@@]12CCC(=O)C=C1CC[C@H]1[C@@H]2[C@@H](O)C[C@]2(C)[C@@H]1CC[C@@]2(O)C(=O)CO	nt	nt	5%[11.4 µM]	nt	nt	nt
C=CCN=C(NC#N)SCc1ccccc1	34	-17%[38.3 µM]	0%	2%	3	8%
COc1ccccc1C1OC(=O)CC1C(=O)OC[C@@H]1CCCN2CCCCC12 (some centres undefined)	nt	22%	nt	-3%	nt	-8%
CC(C)(C)c1cnnn1-c1ccc(-c2csc(N)n2)cc1	33	-6%	0%	-28%	-4	18µM*
SMILES	PNC assembly inh	IMPase Li cell	12-hLO inh	HPGD block	IMPase inh	ALDH1A1 inh
CC1=NN(c2ccccc2)C(=O)/C1=C/C=C/C=C/N(C)C	nt	38%	nt	nt	nt	-12%
O=C(C1CCCN(S(=O)(=O)c2cnc[nH]2)C1)N(CCc1ccccc1)Cc1ccccc1 (centres undefined)	12	4%[38.3 µM]	-3%	-12%	14	11µM*
CCOC(=O)OCC1OC(C#Cc2ccc(C(C)(C)C)cc2)C=CC1OC(=O)OCC (centres undefined)	nt	nt	nt	nt	nt	-8%[13.5 µM]
CC(C)N(CCNC(=O)c1ccc(Cc2nc3ccccc3[nH]2)cc1)C(C)C	nt	nt	-2%	-9%	nt	?
CSc1nc(N)nc(SCCS(=O)(=O)c2ccc(Cl)cc2)c1C#N	223	14%	-12%	-29%	14	2.5µM*
Cn1ccnc1SCC(=O)c1ccc2ccccc2c1	nt	-1%	nt	nt	nt	?
CCn1c(SCC(=O)O)nnc1-c1ccccc1	-96*	-26%[38.3 µM]	3%	-12%	-1	-1%
